PubChem BioAssay (NCATS)
A number with no mark means an inactive call. Active and inactive are the calls of the source. Calls follow the shape of the dose curve; as a rule, active = well fitted activation curve with a large enough effect; inconclusive = small, poorly fitted or top-dose-only effect; inactive = flat fitted curve, though single readings scatter.

Test: Confirmation and Secondary Assay for Modulators of Hemoglobin Beta Chain Splicing at IVS2 654 locus (AID 910);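 also: HeLa cells stably carrying EGFP split by mutant beta-globin IVS2-654 intron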;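 also: potency of activators that raise GFP signal by restoring correct splicing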; as to activation (splicing correction): % of control where 0% means no effect
Settings: HeLa EGFP-654 splicing reporter, GFP fluorescence, 48 h; series mostly up to 46.1 µM; activation (splicing correction): at the top concentration
From the text: NIH Chemical Genomics Center [NCGC] NIH Molecular Libraries Screening Centers Network [MLSCN] MLSCN Grant: 1 X01 MH080684-01 PI Name: Dr. Ryszard Kole NCGC Assay Overview: Modulation of Alternative Splicing as Therapy Abnormal splicing is associated with a number of diseases, including cancer and genetic diseases such as cystic fibrosis, muscular dystrophy and beta-thalassemia. Alteration of disease associated splicing patterns provides a promising target for treatment. […] Mutations in the second intron of the b-globin gene at positions 654 or 705 are clinically relevant and cause mis-splicing which results in an out of frame gene product. […] EGFP-654 HeLa Cells as screen system. HeLa cell lines were stably transfected with a construct in which the EGFP (enhanced green fluorescent protein) cDNA was interrupted by the second intron of the beta-globin gene (IVS2-654). The ISV2 intron contains mutations which cause mis-splicing of EGFP and premature termination of EGFP which results in a nonfluorescent protein product. […] Expression of the transgene was driven by the CMV promoter. We concluded that a low molecular weight compound, which restored correct splicing of intron 2 would also generate functional EGFP protein, resulting in a fluorescent signal. Thus, the HeLa cells that express the EGFP-654 construct can be used for high throughput screening of a chemical library.
NCGC Assay Protocol Summary: Confirmatory Screening. Freshly thawed HeLa EGFP-654 cells were seeded in 5 ul of optimem media (Invitrogen) containing 2 % fetal calf serum (Hyclone) and 1x penicillin/streptomycin (Invitrogen) at a concentration of 500 cells per well in 1536-well plates. Cells were incubated overnight at 37C in 5% CO2. The next day, cells were treated with DMSO, 500 nM antisense ISV2 654 PNA control oligo, or library compound and allowed to grow at 37C in 5% CO2 for 2 days. The PNA oligo blocked the mutation site in the intron and allowed proper (wild type) splicing to occur, resulting in full length EGFP expression and also allowed for optimization of the assay parameters. Plates were read in the Acumen Explorer (TTP Labtech) using 488 nm laser excitation and 500-520 nm emission PMT filter in a 1 x 8 uM capture mode. Fluorescnet objects ranging in size from 5 to 250 uM were measured and the total peak GFP intensity for each well was used for data analysis. Keywords: Thalassemia, beta-thalassemia, beta-globin, EGFP, ISV2 654, ISV2 705, SSO, PNA, antisense, splicing, MLSMR, MLSCN, NIH Roadmap, qHTS, NCGC
Potency is read from the fitted curve at half-maximal effect.

| SMILES | activation (splicing correction) | Potency |
| --- | --- | --- |
| CCC(C(=O)C(C)C(O)C(C)CCc1ccc(C)c(O)c1C(=O)O)C1OC(CC)(C2CC[C@@](O)(CC)C(C)O2)CC1C (stereo partly specified) | -7.01% | – |
| CC(CCC(=O)O)C1CCC2C3C(=O)C[C@@H]4CC(=O)CC[C@@]4(C)C3CC(=O)[C@]12C (stereo partly specified) | -1.08% [at 38.3 µM] | – |
| CCN1CCN(C(=O)NC(C(=O)NC2C(=O)N3C(C(=O)O)=C(CSc4nnnn4C)CSC23)c2ccc(O)cc2)C(=O)C1=O (stereo unspecified) | 2.16% | – |
| O=C(NC(CO)C(O)c1ccc([N+](=O)[O-])cc1)C(Cl)Cl (stereo unspecified) | 2.25% | – |
| OCC1O[C@H](O[C@H]2C(O)C(O)C(O)O[C@@H]2CO)C(O)C(O)C1O (stereo partly specified) | 1.72% [at 38.3 µM] | – |
| Cc1c(C)c2c(c(C)c1O)CCC(C)(CCCC(C)CCCC(C)CCCC(C)C)O2 (stereo unspecified) | -0.415% | – |
| CC(=O)OCC(=O)[C@@]1(O)CCC2C3CCC4=CC(=O)C=CC4(C)C3C(O)C[C@]21C (stereo partly specified) | 2.16% | – |
| NC(=O)c1ncn(C2OC(CO)C(O)C2O)c1N (stereo unspecified) | 1.77% [at 38.3 µM] | – |
| CC1(C)SC2C(NC(=O)C(C(=O)O)c3ccccc3)C(=O)N2C1C(=O)O (stereo unspecified) | 4.51% | – |
| C=NC(C(=O)NC1C(=O)N2C1SC(C)(C)C2C(=O)O)c1ccccc1 (stereo unspecified) | 8.23% | – |
| OCCN1CC(O)C(O)C(O)C1CO (stereo unspecified) | 8.74% | – |
| Nc1nc(/C(=C/CC(=O)O)C(=O)NC2C(=O)N3C(C(=O)O)=CCSC23)cs1 (stereo unspecified) | 6.88% | – |
| CO/N=C(/C(=O)N[C@H]1C(=O)N2C(C(=O)O)=C(COC(C)=O)CSC12)c1csc(N)n1 (stereo partly specified) | 10.9% | – |
| OC[C@@H]1O[C@@H](n2cnc3cncnc32)[C@@H](O)[C@H]1O | – | 5.01 µM (active) |
| CC1OC(OCC2OC(Oc3c(-c4ccc(OCCO)c(OCCO)c4)oc4cc(OCCO)cc(O)c4c3=O)C(O)C(O)C2O)[C@@H](O)C(O)C1O (stereo partly specified) | 5.41% | – |
| FC(F)(F)c1ccccc1-c1nc(Nc2ccncc2)c2ccccc2n1 | 0.337% [at 38.3 µM] | – |
| CC(=O)OCC1=C(C(=O)O)N2C(=O)C(NC(=O)CSc3ccncc3)[C@@H]2SC1 (stereo partly specified) | 8.91% | – |
| OCC1O[C@H](Oc2ccc(O)cc2)C(O)C(O)C1O (stereo partly specified) | -1.49% [at 38.3 µM] | – |
| CCCCC(=O)OC1CCC2C3CCc4cc(O)ccc4C3CC[C@]12C (stereo partly specified) | -0.468% | – |
| Cc1cc(C(C)(C)CC(C)(C)C)ccc1OCCOCC[N+](C)(C)Cc1ccccc1 | -7.43% | – |
| CC[C@@]1(O)CC2CN(CCc3c([nH]c4ccccc34)[C@](C(=O)OC)(c3cc4c(cc3OC)N(C)C3[C@@](O)(C(=O)OC)C(OC(C)=O)[C@]5(CC)C=CCN6CC[C@@]43C65)C2)C1 (stereo partly specified) | 5.28% | – |
| CCC1OC(=O)C[C@H](O)C(C)[C@@H](O[C@@H]2OC(C)C(O)C(N(C)C)C2O)C(CCN2CC(C)CC(C)C2)CC(C)C(=O)/C=C/C(C)=C\[C@@H]1COC1OC(C)C(O)C(OC)C1OC (stereo partly specified) | 8.76% | – |
| COc1cccc(OC)c1C(=O)NC1C(=O)N2C1SC(C)(C)C2C(=O)O (stereo unspecified) | 5.62% | – |
| CO/N=C(/C(=O)NC1C(=O)N2C(C(=O)O)=C(COC(N)=O)CSC12)c1ccco1 (stereo unspecified) | 13.7% | – |
| Cc1cccc(CNc2ccnc(-c3ccc(N(C)C)cc3)n2)c1 | 1.96% [at 38.3 µM] | – |
| Nc1ccn([C@@H]2O[C@@H](CO)[C@@H](O)[C@H]2O)c(=O)n1 | -2.03% | – |
